The text below walks through data of ChEMBL document CHEMBL3433997, “St. Jude Leishmania screening dataset” (2016).

Assay type in all cases: functional
The target in assay [1] is Solute carrier family 2, facilitated glucose transporter member 1 (Homo sapiens) (UniProt P11166). The assay can be described thus: ST_JUDE_LEISH: Cytotoxicity at 2uM final concentration against transgenic Leishmania Mexicana promastigotes LmGLUT1 that are glucose transport deficient and complemented with the human glucose transporter GLUT1. Activity is measured by DNA content using SYBR green in vitro.

Assay [2] has as its target Hexose transporter 1 (Plasmodium falciparum) (UniProt O97467). Put plainly: ST_JUDE_LEISH: Cytotoxicity at 2uM final concentration against transgenic Leishmania Mexicana promastigotes LmPfHT that are glucose transport deficient and complemented with the Plasmodium falciparum hexose transporter. Activity is measured by DNA content using SYBR green in vitro.
Assay [3] deals with Glucose transporter (Leishmania mexicana) (UniProt O61059). The assay can be described thus: ST_JUDE_LEISH: Cytotoxicity at 2uM final concentration against transgenic Leishmania Mexicana promastigotes LmGT2 that are glucose transport deficient and complemented with the L. Mexicana glucose transporter 2. Activity is measured by DNA content using SYBR green in vitro.

Sequence of Solute carrier family 2, facilitated glucose transporter member 1 (Homo sapiens) (P11166 whole entry): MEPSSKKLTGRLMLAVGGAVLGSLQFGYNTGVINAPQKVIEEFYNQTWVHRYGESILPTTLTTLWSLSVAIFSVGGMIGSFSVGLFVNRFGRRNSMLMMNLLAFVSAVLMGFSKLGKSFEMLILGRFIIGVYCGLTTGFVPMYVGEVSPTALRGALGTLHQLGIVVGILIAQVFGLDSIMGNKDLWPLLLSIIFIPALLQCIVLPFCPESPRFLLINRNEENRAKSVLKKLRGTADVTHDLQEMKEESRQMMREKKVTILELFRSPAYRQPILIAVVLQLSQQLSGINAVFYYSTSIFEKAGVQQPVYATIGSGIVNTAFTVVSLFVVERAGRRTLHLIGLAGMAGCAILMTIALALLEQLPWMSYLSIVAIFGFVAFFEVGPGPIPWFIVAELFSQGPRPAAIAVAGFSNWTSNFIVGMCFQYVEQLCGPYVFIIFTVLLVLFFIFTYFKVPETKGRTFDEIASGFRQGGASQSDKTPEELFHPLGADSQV

`Cc1cccc2nc(-c3cccc(-c4ccc(NC(=O)Cc5ccccn5)cc4)c3)[nH]c12`: the inhibition – broadly, the relative decrease from the control value, in per cent – worked out at 4.3% in assay [1], 2.5% in assay [2] and 2.64% in assay [3].
As for `O=C(NC1CC1)c1ccc(Nc2nccc(-c3c(-c4cccc(NC(=O)c5c(F)cccc5F)c4)nn4ccccc34)n2)cc1`, the inhibition in assay [1] amounted to 7.45%; in assay [2], 8.87%; in assay [3] it was 3.41%.
As for `CS(=O)(=O)NCCCNCc1ccc(-c2ccc(-c3nc4cc(C(F)(F)F)ccc4[nH]3)s2)cc1`, the results for the inhibition in assay [1], in assay [2] and in assay [3] were 1.6%, 2.03% and 1.6%, respectively.
`O=c1cc(NCCCNCc2cccc(I)c2)[nH]c2ccccc12`: the inhibition in assay [1] is 0.98%; in assay [2] it was 0.27%; in assay [3], -0.58%.
On the same counts, the results for `Cc1cc(NC2CCCC2)nc(Nc2ccc(F)cc2)n1` are 8.81%, 7.56% and 0.46%.
The corresponding values for `O=C1CSc2ccc(CNC3CCN(CCc4c(F)cnc5ccc(F)cc45)CC3)nc2N1` are -2.82%, 0.21% and -1.74%.
For the compound `CCC(O)(C#Cc1c(C)nc(N)nc1N)CC`, the inhibition was 2.19% in assay [1], 2.72% in assay [2] and -0.68% in assay [3].
On to `Cc1ccoc1C(=O)Nc1cccc(-c2cccc(-c3nc4ccccc4[nH]3)c2)c1`, for which the inhibition in assay [1] came out at 12.3%; in assay [2], 6.56%; in assay [3], 5.58%.
As to `c1cc(-c2ccc(CNCc3ccsc3)cc2)cc(-c2nc3ccccc3[nH]2)c1`, the inhibition in assay [1] was 1.08%; in assay [2] it was 3.56%; in assay [3] it was -2.01%.
On the same counts, the results for `COc1ccc(C2CCN(CCCCNC(=O)c3ccc(NC(=O)c4ccc(Cl)cc4)cc3)C2)c(OC)c1` (stereo unspecified) are -0.08%, 0.01% and 0.7%.
Take `Cc1ccc(S(=O)(=O)c2nc(S(=O)(=O)c3ccccc3)sc2NCC2CCCO2)cc1` (stereo unspecified): the inhibition is 11.8% in assay [1], 11.1% in assay [2] and 9.48% in assay [3].
On to `CC(C)NCc1ccc(OCc2cccc(COc3ccc(CNC(C)C)cc3I)c2)c(I)c1`, for which the values for the inhibition in assay [1], in assay [2] and in assay [3] were 112%, 109% and 113%, respectively.
